Measurements reported in PubChem BioAssay AID1159580 (chemical genetic matrix, 2015).
Values joined by “and” are separate entries in the source; they are usually repeats but may differ in a detail not shown here. Equal values may be shown once. Screen size: about 5,500 compounds; about 2,000 (36%) were called active. Roughly 18% stayed inconclusive and do not appear here. No stated cut-off is given here; in the data, active means normalized growth mostly below about 0.91 (no sharp cut-off); inconclusive means no clear call, values can overlap the other calls; inactive means mostly above about 0.92. Some of the results follow.

Assay: chemical genetic growth profiling, strain panel (AID 1159580);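 further: tested at 20 µM; growth read once vehicle control cultures reached saturation at 30 °C; 1 = growth at the plate median or of vehicle wells; lower values mean less growth of the strain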
Conditions: S. cerevisiae deletion strains, growth OD

Measured: normalized growth

CC1(C)CC[C@]2(C)CC[C@]3(C)C(=CCC4[C@@]5(C)CC[C@H](O)C(C)(C)C5CC[C@]43C)C2C1 (stereo partly specified)
inactive: locus YAL021C, strain ccr4, hits give low values 0.992 | locus YAL026C, strain drs2, hits give low values 1 | locus YAL030W, strain snc1, hits give low values 0.988 | locus YBL061C, strain skt5, hits give low values 0.986 | locus YBR009C, strain hhf1, hits give low values 1.02 | locus YBR021W, strain FUR4, hits give low values 1.07 | locus YBR023C, strain chs3, hits give low values 0.975 | locus YBR171W, strain sec66, hits give low values 0.993 | locus YBR229C, strain ROT2, hits give low values 1.01 | locus YBR231C, strain swc5, hits give low values 1 | locus YBR279W, strain paf1, hits give low values 0.991 | locus YCL011C, strain gbp2, hits give low values 0.985 | locus YCL016C, strain dcc1, hits give low values 0.99 | locus YCL029C, strain bik1, hits give low values 0.999 | locus YCL061C, strain MRC1, hits give low values 1 | locus YCL069W, strain vba3, hits give low values 0.995 | locus YCR088W, strain abp1, hits give low values 0.999 | locus YDL005C, strain med2, hits give low values 1.01 | locus YDL035C, strain GPR1, hits give low values 1.02 | locus YDL040C, strain nat1, hits give low values 1 | locus YDL074C, strain BRE1, hits give low values 1.02 | locus YDL101C, strain DUN1, hits give low values 0.997 | locus YDL185W, strain tfp1, hits give low values 0.954 | locus YDL192W, strain arf1, hits give low values 0.99 | locus YDR001C, strain nth1, hits give low values 0.994 | locus YDR069C, strain doa4, hits give low values 0.978 | locus YDR101C, strain arx1, hits give low values 1 | locus YDR137W, strain rgp1, hits give low values 1.01 | locus YDR150W, strain NUM1, hits give low values 1 | locus YDR159W, strain sac3, hits give low values 1.02 | locus YDR162C, strain NBP2, hits give low values 1.04 | locus YDR195W, strain ref2 0.965 | locus YDR297W, strain sur2, hits give low values 0.972 | locus YDR318W, strain mcm21, hits give low values 0.985 | locus YDR334W, strain swr1, hits give low values 0.996 | locus YDR335W, strain msn5, hits give low values 1 | locus YDR388W, hits give low values 0.988 | locus YDR392W, strain spt3, hits give low values 1.01 | locus YDR502C, strain sam2, hits give low values 0.986 | locus YEL003W, strain gim4, hits give low values 0.993 | locus YEL037C, strain rad23, hits give low values 0.998 | locus YEL061C, strain CIN8 (second series), hits give low values 0.987 | locus YER015W, strain faa2, hits give low values 0.988 | locus YER016W, strain bim1, hits give low values 0.995 | locus YER110C, hits give low values 0.987 | locus YER111C, strain swi4, hits give low values 0.994 | locus YER155C, strain BEM2 (second series), hits give low values 0.982 | locus YER155C, strain BEM2, hits give low values 1 | locus YER167W, strain BCK2, hits give low values 0.992 | locus YFR010W, strain ubp6, hits give low values 1.01 | locus YGL078C, strain dbp3, hits give low values 0.955 | locus YGL086W, strain mad1, hits give low values 0.987 | locus YGL167C, strain pmr1, hits give low values 0.994 | locus YGL173C, strain kem1, hits give low values 0.998 | locus YGL227W, strain vid30, hits give low values 0.986 | locus YGL240W, strain doc1, hits give low values 0.983 | locus YGL248W, strain PDE1, hits give low values 1.01 | locus YGL253W, strain hxk2, hits give low values 0.993 | locus YGR078C, strain PAC10, hits give low values 1 | locus YGR135W, strain pre9, hits give low values 0.963 | locus YGR229C, strain SMI1, hits give low values 0.989 | locus YGR252W, strain gcn5, hits give low values 1.04 | locus YHR013C, strain ard1, hits give low values 0.986 | locus YHR027C, strain rpn1, hits give low values 0.977 | locus YHR030C, strain SLT2, hits give low values 1.07 | locus YHR079C, strain IRE1 (second series), hits give low values 0.989 | locus YHR079C, strain IRE1, hits give low values 1.03 | locus YHR094C, strain hxt1, hits give low values 0.997 | locus YHR129C, strain ARP1, hits give low values 1.01 | locus YHR142W, strain chs7, hits give low values 1.04 | locus YHR200W, strain rpn10, hits give low values 0.996 | locus YIL066C, strain RNR3, hits give low values 1.02 | locus YIL073C, strain SPO22, hits give low values 0.964 | locus YIL125W, strain kgd1, hits give low values 0.947 | locus YIR030C, strain dcg1, hits give low values 0.985 | locus YJL092W, strain hpr5, hits give low values 1.01 | locus YJL095W, strain BCK1 (second series), hits give low values 0.991 | locus YJL095W, strain BCK1, hits give low values 0.995 and 1.03 | locus YJL115W, strain asf1, hits give low values 0.985 | locus YJL129C, strain trk1, hits give low values 1.02 | locus YJL134W, strain LCB3, hits give low values 0.998 | locus YJL154C, strain vps35, hits give low values 0.99 | locus YJL164C, strain tpk1, hits give low values 0.999 | locus YJL166W, strain qcr8, hits give low values 0.997 | locus YJL168C, strain set2, hits give low values 0.989 | locus YJL187C, strain SWE1 (second series), hits give low values 0.997
